# Reference: PubChem BioAssay (EPA / NIEHS)
# Activity calls are given as the source filed them. The calls were made as follows: active = hit-call score of the fitted dose curve at least 0.9, where 1 is the maximum; inactive = score below 0.9. *1 amine or outer side, *2 acyl side, *3 side chain or, on linkers, in order; H or OH if unused. Where a SMILES comes first, the peptide text is derived from it. Bridges are numbered along the chain shown (N, C = ends). Roman numbers before positions name the chains, in order. [ ]: non-standard residue; d: D form. Actinocin(9to1) = Cc1c2oc3c(C)ccc(C(=O)[*:1])c3nc-2c(C(=O)[*:2])c(N)c1=O; NMeV = CN[C@H](C(=O)O)C(C)C; Sar = CNCC(=O)O
# Test system: SRY-box transcription factor 17 (SOX17) Protein Expression, Deisenroth Lab, SOX17 (gene 64321)
# Assay: CCTE_Deisenroth_DEVTOX-GLR_Endo_SOX17: CCTE's DevTox GLR-Endo Assay Evaluation of SRY-box transcription factor 17 (SOX17) Protein Expression, Deisenroth Lab (AID 2284413)
# Procedure: CCTE_Deisenroth_DEVTOX-GLR_Endo assay is a cell-based, multiplex-readout assay that uses RUES2-GLR, a human pluripotent cell line, with measurements taken at 48 hours after chemical dosing in a 384-well microplateCCTE_Deisenroth_DEVTOX-GLR_Endo_SOX17 is 1 of 4 assay components calculated from the CCTE_Deisenroth_DEVTOX-GLR_Endo assay and it measures the percentage of cells in an endoderm state. Using a type of inducible fluorescent protein reporter, gain-of-signal activity can be used to understand changes in gene expression with fluorescent microscopy. The percentage of SOX17+ cells are determined by calculating the number of SOX17+ cells divided by the cell count. To generalize the intended target to other relatable targets, this assay component is annotated to the transcription factor intended target family, where the subfamily is SRY-related HMG-box.Data from the assay component CCTE_Deisenroth_DEVTOX-GLR_Endo_SOX17 was analyzed as 1 assay endpoint. The endpoint is the percent change in SOX17+ cell population relative to the 0.2% DMSO control in the CCTE_Deisenroth_DEVTOX-GLR_Endo assay. This assay endpoint can be referred to as a primary readout since this assay has produced multiple assay endpoints where this one serves as a measure of endoderm differentiation.
# All assay protocols are aligned to the DevTox GLR-Endo assay workflow. Cells are seeded into 384-well microplates for 24 hours prior to initiating differentiation in defined media for a total duration of 48 hours. A total of two chemical exposures are administered in 24-hour intervals during the 48-hour differentiation period. At the assay termination point, cells are fixed and stained with a fluorescent dye demarcating the nucleus. High-content imaging is used to acquire brightfield and fluorescent channel images across 5 fields per well. Cell identification and mean biomarker fluorescence intensities are calculated with image analysis software to determine the total cell counts for viability assessment and the biomarker expression frequency for each lineage-dependent assay. A typical experimental design tests a 10-point concentration series (1 nM - 200 uM) for 28 compounds in single technical replicate. Assay plate controls include non-differentiated pluripotent cells (baseline control), lineage-specific differentiated cells (differentiation control), and DMSO solvent exposed differentiated cells (solvent control). Experiments typically comprise a minimum of four experimental replicates (n=4).
row,SMILES,AC50
1,CNC(=O)c1cc(Oc2ccc(NC(=O)Nc3ccc(Cl)c(C(F)(F)F)c3)cc2)ccn1,0.604 µM (active)
2,O=c1[nH]c(=O)n([C@H]2C[C@H](O)[C@@H](CO)O2)cc1Br,0.657 µM (active)
3,CCCCCN=C(N)N/N=C/c1c[nH]c2ccc(OC)cc12,5.27 µM (active)
4,Cc1nc(Nc2ncc(C(=O)Nc3c(C)cccc3Cl)s2)cc(N2CCN(CCO)CC2)n1,0.633 µM (active)
5,CN1CCN2c3ccccc3Cc3ccccc3C2C1 (stereo not given),34.1 µM (active)
6,COc1cc2ncnc(Nc3ccc(F)c(Cl)c3)c2cc1OCCCN1CCOCC1,5.78 µM (active)
7,CCN(CC)CCNC(=O)c1c(C)[nH]c(/C=C2\C(=O)Nc3ccc(F)cc32)c1C,0.616 µM (active)
8,O=C(c1ccc(F)cc1)C1CCN(CCn2c(=O)[nH]c3ccccc3c2=O)CC1,37.9 µM (active)
9,O=C1Cc2cc(CCN3CCN(c4nsc5ccccc45)CC3)c(Cl)cc2N1,3.99 µM (active)
10,"Cc1c2oc3c(C)ccc(C(=O)N[C@@H]4C(=O)N[C@H](C(C)C)C(=O)N5CCC[C@H]5C(=O)N(C)CC(=O)N(C)[C@@H](C(C)C)C(=O)O[C@@H]4C)c3nc-2c(C(=O)N[C@@H]2C(=O)N[C@H](C(C)C)C(=O)N3CCC[C@H]3C(=O)N(C)CC(=O)N(C)[C@@H](C(C)C)C(=O)O[C@@H]2C)c(N)c1=O (I: T[dV]P[Sar][NMeV] / II: T[dV]P[Sar][NMeV]; ester I:1-I:C, II:1-II:C; linker I:N-II:N via Actinocin(9to1))",4.42e-05 µM (active)
11,COc1cc2c(Nc3ccc(Br)cc3F)ncnc2cc1OCC1CCN(C)CC1,4.83 µM (active)
12,CC1=C(/C=C/C(C)=C/C=C/C(C)=C\C(=O)O)C(C)(C)CCC1,0.119 µM (active)
13,Nc1cccc2c1CN(C1CCC(=O)NC1=O)C2=O (stereo not given),0.293 µM (active)
14,Cc1ccc(NC(=O)c2ccc(CN3CCN(C)CC3)cc2)cc1Nc1nccc(-c2cccnc2)n1,14.2 µM (active)
15,Cc1nc2sccn2c(=O)c1CCN1CCC(=C(c2ccc(F)cc2)c2ccc(F)cc2)CC1,11 µM (active)
